The list is not random: actives were taken first. Their share in the collection is about 6.2%.
FMDV antiviral: High Throughput Screening for Foot and Mouth Disease Virus Antivirals | AID 1159524, 2015 | 410,000 tested, 1.2% active | FMDV antiviral cell-based qHTS | Potency, µM (titrated, usually from 57.9 µM), for the others: top-dose activity change, negative = inhibition, hits mostly inhibitors; calls by dose curve; tested in HEK293T cells; also: read-out not given here; potency is read from the fitted curve at half-maximal effect; nearly all actives have a fitted effect of over 45% in size
LASV entry inh: qHTS for Inhibitors of binding or entry into cells for Lassa Virus; Lassa virus pseudotype entry inhibition, cell reporter; 300,000 tested, 1.2% active; Potency, µM (top dose mostly 37.9 µM), for the others: at the top dose activity change, negative = inhibition, most hits filed as inhibitors; calls by dose curve; tested in HEK293 cells; also: potency is read from the fitted curve at half-maximal effect; nearly all actives have a fitted effect of over 50% in size
Marburg entry inh: qHTS for inhibitors of binding or entry into cells for Marburg Virus | Marburg virus pseudotyped entry inhibition, cell reporter | Potency, µM (top dose mostly 37.8 µM), without a hit: top-dose activity change, negative = inhibition, hits mostly inhibitors | 300,000 tested, 1.8% active; calls by dose curve; tested in HEK293 cells; also: potency is read from the fitted curve at half-maximal effect
HCMV antiviral: qHTS Assay for inhibitors of the human cytomegalovirus (HCMV); activity change, negative = inhibition, % at 57.5 µM; AID 1259415, 2018; HFF cells, HCMV-luciferase reporter, 72 h; hits give low values; 410,000 tested, 4.5% active; in the data active = activity change below about -60%; inconclusive = no clear call, values can overlap the other calls; inactive = above about -39%
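Inhibition of viral replication was scored as loss of reporter luminescence in HFFs infected with HCMV-luciferase (MOI 1 PFU/cell) for 72 h; compounds tested at 2 doses, normalized to buffer and Salinomycin controls.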
Numbers without * were called inactive; [ ] = another dose, or the depositor's remark. % is scaled to controls: 0 for no effect and ±100 for the full control effect.

`FC(F)(F)c1cc(Cl)c2nc(-c3ccco3)c(Cc3ccccc3C(F)(F)F)n2c1` gave FMDV antiviral inconclusive and HCMV antiviral -66*.
For Nc1nonc1-n1nnc(C(=O)N/N=C/c2cccc(O)c2)c1CN1CCCC1 the results were FMDV antiviral -11%, LASV entry inh -6%[46.1 µM], Marburg entry inh 3%[46.1 µM] and HCMV antiviral -24.
Screening COc1ccc2nc(N(Cc3cccnc3)C(=O)c3ccc4c(c3)OCCO4)sc2c1 returned FMDV antiviral -15%, LASV entry inh 6%[46.1 µM] and HCMV antiviral 40.
Screening O=C(NCc1ccccc1)C(c1ccccc1)N(Cc1cccs1)C(=O)c1cnccn1 (stereo unspecified) returned FMDV antiviral -2%, LASV entry inh -6%, Marburg entry inh 21µM* and HCMV antiviral -31.
Screening COC(=O)c1cc2sc(C)cc2n1Cc1nc(-c2ccc(C)cc2)oc1C returned FMDV antiviral 0%, Marburg entry inh 14%[46.1 µM] and HCMV antiviral -29.
`CCCOc1ccc(-c2nonc2NC(=O)c2cc(OC)c(OC)c(OC)c2)cc1OCCC` gave FMDV antiviral 14%, LASV entry inh -20%[46.1 µM], Marburg entry inh -19%[46.1 µM] and HCMV antiviral -76*.
For CC1CC(C)CN(CCCNC(=O)c2ccc(CS(=O)(=O)Cc3ccccc3F)o2)C1 (stereo unspecified) the results were FMDV antiviral 6%, LASV entry inh -2%, Marburg entry inh 2% and HCMV antiviral -73*.
`CC/C(=N\N1CCCCCC1)c1c(O)n(-c2ccccc2C)c(=O)[nH]c1=O` gave FMDV antiviral inconclusive, LASV entry inh 10µM*, Marburg entry inh -21% and HCMV antiviral inconclusive.
For COCC(C)n1c(C)cc(C(=O)COC(=O)c2c(C)nn(-c3ccccc3)c2C)c1C (stereo unspecified) the results were FMDV antiviral -9%, LASV entry inh inconclusive, Marburg entry inh inconclusive and HCMV antiviral 6.
`COc1cc(NC(=O)c2ccccc2)c(OC)cc1Cl` gave FMDV antiviral 0%, LASV entry inh 0%, Marburg entry inh 0% and HCMV antiviral 127.
Screening CCN(CC)C(=O)c1ccc2c(=O)n(Cc3ccc4c(c3)OCO4)c(=S)[nH]c2c1 returned FMDV antiviral 2% and HCMV antiviral -25.
Screening COc1ccccc1NC(=S)N1CCN(C/C=C/c2ccccc2)CC1 returned FMDV antiviral inconclusive, LASV entry inh 3%, Marburg entry inh 1% and HCMV antiviral -72*.
For Cc1nc(Cl)c(C(=O)NCc2ccccc2)c(C)c1[N+](=O)[O-] the results were FMDV antiviral -6%, LASV entry inh -12%[46.1 µM], Marburg entry inh 0%[46.1 µM] and HCMV antiviral inconclusive.
N=c1ccn(Cc2ccccc2Cl)cc1 was read as FMDV antiviral inconclusive, LASV entry inh -2%, Marburg entry inh inconclusive and HCMV antiviral -85*.
For Cc1ccc(OCc2ccc(-c3ccccc3)cc2)c([N+](=O)[O-])n1 the results were FMDV antiviral 0%, LASV entry inh -21%, Marburg entry inh -1%[46.1 µM] and HCMV antiviral -83*.
Screening O=C(N/N=C/c1cccc2nccnc12)c1ccccc1O returned FMDV antiviral 2% and HCMV antiviral 10.
Screening Cc1ccc2c(c1)C(C)(c1ccccc1)CC(C)(C)N2C(=O)c1ccc(F)cc1 (stereo unspecified) returned FMDV antiviral inconclusive, LASV entry inh 21%[46.1 µM] and HCMV antiviral inconclusive.
Screening COc1ccc(OC)c(-n2c(=O)c3ccccc3c3ccccc3c2=O)c1 returned FMDV antiviral 25µM*, LASV entry inh -4%, Marburg entry inh -5% and HCMV antiviral 9.
`Cc1cccc(-c2noc(-c3ccc(N4CCOCC4)c([N+](=O)[O-])c3)n2)c1` gave FMDV antiviral 1%, LASV entry inh 3%[46.1 µM], Marburg entry inh inconclusive and HCMV antiviral -23.
Screening CCOC(=O)[C@@H]1[C@H]2COc3cc(OC)ccc3[C@H]2N2C(=O)N(c3ccc(C(F)(F)F)cc3)C(=O)[C@]12C returned FMDV antiviral inconclusive and HCMV antiviral -88*.

Screens from PubChem BioAssay.
